A short description of assay [1]: ATG_TCF_b_cat_CIS: Attagene CIS-FACTORIAL HepG2 Assay for human T-Cell-Factor with beta-catenin (TCF/b-cat) (AID 2282965; active means hit-call score of the fitted dose curve at least 0.9, where 1 is the maximum; inactive means score below 0.9). As to conditions: HepG2 TCF/beta-catenin cis-reporter transcription, actives raise or lower the signal. Put shortly:
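Measured: reporter mRNA in HepG2 transiently transfected with cis-promoter reporter units, 24 h after chemical addition. Fitting was bidirectional, DMSO as negative control.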

A short description of assay [2]: ATG_TGFb_CIS: Attagene CIS-FACTORIAL HepG2 Assay for human Transforming Growth Factor (TGF) (AID 2282967; active means hit-call score of the fitted dose curve at least 0.9, where 1 is the maximum; inactive means score below 0.9). As to conditions: HepG2 Attagene CIS TGFb reporter, mRNA transcription; actives raise or lower the signal. Put shortly: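 HepG2 cells transiently transfected with cis-promoter-driven multiple reporter units measure endogenous TF activity; reporter mRNA quantified at 24 h by RT-PCR, FAM labeling, HpaI digestion and capillary electrophoresis. Bidirectional fit vs DMSO.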

Assay [3] is described as follows: ATG_VDRE_CIS: Attagene CIS-FACTORIAL HepG2 Assay for human Vitamin D Receptor Element (VDRE) (AID 2282968; active means hit-call score of the fitted dose curve at least 0.9, where 1 is the maximum; inactive means score below 0.9). The conditions noted are these: HepG2 VDRE cis-reporter transcription, actives raise or lower the signal. Put shortly: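 In transiently transfected HepG2 liver cells, gain or loss of reporter mRNA after 24 h exposure is scored relative to DMSO, using fluorescence detection by capillary electrophoresis of RT-PCR products.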

The target of assay [4] is Estrogen receptor (Homo sapiens) (UniProt P03372). The assay can be described thus: ATG_ERa_TRANS: Attagene TRANS-FACTORIAL HepG2 Assay for human Estrogen Receptor alpha (ERa) (AID 2282970). The conditions noted are these: HepG2 Attagene TRANS ERa GAL4 reporter, mRNA. The method, boiled down:
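Human liver HepG2, transient transfection of multiple GAL4-UAS reporter units; TRANS format (exogenous NR-Gal4 chimera). 24 h dosing. Readout: reporter mRNA, RT-PCR, 6-FAM primer extension, HpaI digest, capillary electrophoresis. Positive direction vs DMSO.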

Assay [5] deals with Steroid hormone receptor ERR1 (Homo sapiens) (UniProt P11474). Put plainly: ATG_ERRa_TRANS: Attagene TRANS-FACTORIAL HepG2 Assay for human Estrogen-Related Receptor alpha (ERRa) (AID 2282971). As to conditions: HepG2 Attagene TRANS reporter, ERRa transactivation. Put shortly:
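Reporter transcript induction was quantified by RT-PCR and capillary electrophoresis of FAM-labelled, HpaI-cut products after 24 h treatment of HepG2 cells carrying transiently transfected GAL4-UAS reporter units and an exogenous ERRa-Gal4 fusion; activity scored as increase over DMSO.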

Assay [6] has as its target X-box-binding protein 1 (Homo sapiens) (UniProt P17861). Put plainly: ATG_Xbp1_CIS: Attagene CIS-FACTORIAL HepG2 Assay for human X-box Binding Protein 1 (XBP1) (AID 2282972; active means hit-call score of the fitted dose curve at least 0.9, where 1 is the maximum; inactive means score below 0.9). The conditions noted are these: HepG2 XBP1 cis-element reporter, Attagene multiplex; actives raise or lower the signal. The method, boiled down:
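HepG2, transient MRTU transfection (cis-promoter driven), 24 h compound exposure. Total RNA → oligo(dT) RT → PCR → 6-FAM labeling → HpaI cut → CE. Bidirectional fit vs DMSO.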

The nature of assay [7]: ATG_M_19_TRANS: Attagene TRANS-FACTORIAL HepG2 Assay for M19 Transcription Factor (Internal Marker) (AID 2282974). As to conditions: HepG2 Attagene TRANS-FACTORIAL M19 internal marker reporter. Put shortly: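 HepG2 cells transiently transfected with multiple GAL4-UAS reporter transcription units were exposed to chemicals for 24 h. Reporter mRNA was read by RT-PCR, 6-FAM primer extension, HpaI digestion and capillary electrophoresis; gain of signal fitted relative to DMSO.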

Assay [8] is described as follows: ATG_GAL4_TRANS: Attagene TRANS-FACTORIAL HepG2 Assay for GAL4 (Internal Marker) (AID 2282976). As to conditions: HepG2 Attagene TRANS GAL4 internal marker reporter. The method, boiled down:
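First, HepG2 cells were transfected with reporter units under GAL4-UAS control. Next, they were treated with chemical for 24 h. Finally, RNA was reverse-transcribed, PCR-amplified, FAM-labelled and resolved by capillary electrophoresis, with induction scored against DMSO.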

The target in assay [9] is Hepatocyte nuclear factor 4-alpha (Homo sapiens) (UniProt P41235). The assay can be described thus: ATG_HNF4a_TRANS: Attagene TRANS-FACTORIAL HepG2 Assay for human Hepatocyte Nuclear Factor 4 alpha (HNF4a) (AID 2282982). As to conditions: HepG2 HNF4a transactivation reporter, mRNA readout. Put shortly: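 Transfected HepG2 reporter cells are dosed for 24 h; reporter RNA is reverse-transcribed, amplified, fluorescently labelled and HpaI-digested before CE sizing. Positive-direction fit against DMSO.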

Assay [10] can be described thus: ATG_M_32_TRANS: Attagene TRANS-FACTORIAL HepG2 Assay for M32 Transcription Factor (Internal Marker) (AID 2282984).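 Further: transcript level of a background control reporter unit measured by RT-PCR and capillary electrophoresis.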 As to conditions: HepG2 Attagene TRANS M32 internal marker reporter. The method, boiled down: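 Using transiently transfected HepG2 cells exposed to test chemicals for 24 h, reporter transcripts are converted to labelled cDNA fragments and quantified by capillary electrophoresis. DMSO defines the activity baseline.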

For assay [11], the target named is Nuclear receptor subfamily 4 group A member 2 (Homo sapiens) (UniProt P43354). Put plainly: ATG_NURR1_TRANS: Attagene TRANS-FACTORIAL HepG2 Assay for human Nuclear Receptor Related Protein 1 (NURR1) (AID 2282985). As to conditions: HepG2 Attagene TRANS reporter, mRNA readout. Put shortly: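 Cells: HepG2, transiently transfected. Exposure: 24 h. Detection: fluorescence of labelled RT-PCR products separated by capillary electrophoresis; upward fit versus DMSO.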

In assay [12] the target is Transcriptional activator Myb (Homo sapiens) (UniProt P10242). Put plainly: ATG_Myb_CIS: Attagene CIS-FACTORIAL HepG2 Assay for human Myeloblastosis (Myb) Proto-Oncogene Transcription Factor (AID 2282986; active means hit-call score of the fitted dose curve at least 0.9, where 1 is the maximum; inactive means score below 0.9). The conditions noted are these: HepG2 Attagene CIS-FACTORIAL Myb reporter transcription; actives raise or lower the signal. Put shortly: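 HepG2 cells were transiently transfected with cis-regulated multiple reporter transcription units reflecting endogenous Myb activity, then exposed to compound for 24 hours. Reporter mRNA was measured by RT-PCR with capillary electrophoresis; bidirectional fitting versus DMSO baseline.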

Assay [13] addresses Bile acid receptor (Homo sapiens) (UniProt Q96RI1). Put plainly: ATG_FXR_TRANS: Attagene TRANS-FACTORIAL HepG2 Assay for Farnesoid X Receptor (FXR) (AID 2282979).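 Further: hits raise reporter mRNA above DMSO so AC50 marks FXR activation.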 The conditions noted are these: HepG2 Attagene TRANS FXR-GAL4 reporter transcription. Put shortly: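 Transient transfection of HepG2 with multiplexed GAL4-UAS reporter units; exogenous FXR-GAL4 chimera. Dose 24 h → TriZol RNA → oligo(dT) RT → PCR, 6-FAM primer extension, HpaI cut → CE. Gain vs DMSO.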

For assay [14], the target named is Estrogen-related receptor gamma (Homo sapiens) (UniProt P62508). The assay can be described thus: ATG_ERRg_TRANS: Attagene TRANS-FACTORIAL HepG2 Assay for human Estrogen-Related Receptor gamma (ERRg) (AID 2282977).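 Further: hits increase reporter signal over DMSO so potencies reflect activators.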 As to conditions: HepG2 Attagene TRANS reporter, ERRg transactivation. The method, boiled down: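 Transient HepG2 transfectants, 24 h compound exposure, GAL4-UAS reporter mRNA by RT-PCR/6-FAM labelling/capillary electrophoresis; positive direction vs DMSO.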

In assay [15] the target is Glucocorticoid receptor (Homo sapiens) (UniProt P04150). The assay can be described thus: ATG_GR_TRANS: Attagene TRANS-FACTORIAL HepG2 Assay for human Glucocorticoid Receptor (GR) (AID 2282978).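 Further: activators score as hits since higher reporter transcript over DMSO is fitted.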 As to conditions: HepG2 Attagene TRANS GR reporter, mRNA transcription. Put shortly:
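HepG2 cells transiently transfected with multiplexed reporter units in which chimeric NR-GAL4 proteins drive GAL4-UAS reporters; 24 h compound exposure. Reporter mRNA measured by RT-PCR, 6-FAM labelling, HpaI digestion and capillary electrophoresis; gain-of-signal fitted versus DMSO.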

Assay [16] is described as follows: ATG_M_06_TRANS: Attagene TRANS-FACTORIAL HepG2 Assay for M06 Transcription Factor (Internal Marker) (AID 2282983).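 Further: reporter transcript level by RT-PCR then capillary electrophoresis fluorescence.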 As to conditions: HepG2 Attagene TRANS M06 internal marker reporter. The method, boiled down:
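Transfect HepG2 with MRTUs → dose compounds 24 h → isolate RNA, oligo(dT) RT → PCR with reporter primers → 6-FAM primer extension → HpaI digest → CE fragment analysis. Positive direction vs DMSO.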

Assay [17] addresses Nuclear receptor subfamily 1 group I member 3 (Homo sapiens) (UniProt Q14994). The assay can be described thus: ATG_CAR_TRANS: Attagene TRANS-FACTORIAL HepG2 Assay for human Constitutive Androstane Receptor (CAR) (AID 2282969).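 Further: activators raise reporter mRNA above DMSO so AC50 marks induction.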 The conditions noted are these: HepG2 Attagene TRANS-FACTORIAL CAR reporter. The method, boiled down:
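Readout is reporter mRNA induction, quantified by fluorescent primer extension and capillary electrophoresis after RT-PCR. Cells were HepG2 transiently carrying chimeric NR-Gal4 constructs with GAL4-UAS reporters, treated for 24 h; activity scored upward from DMSO.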

For assay [18], the target named is Oxysterols receptor LXR-alpha (Homo sapiens) (UniProt Q13133). The assay can be described thus: ATG_LXRa_TRANS: Attagene TRANS-FACTORIAL HepG2 Assay for human Liver X Receptor alpha (LXRa) (AID 2282980). The conditions noted are these: HepG2 Attagene TRANS reporter, LXRa transactivation. The method, boiled down:
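Transfect HepG2 with GAL4-UAS multiplex reporter constructs (TRANS format, chimeric receptor-GAL4); treat 24 h; extract RNA, reverse-transcribe, PCR-amplify, FAM-label, HpaI-digest; resolve fragments by capillary electrophoresis. Upward response vs DMSO.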

For assay [19], the target named is Oxysterols receptor LXR-beta (Homo sapiens) (UniProt P55055). Put plainly: ATG_LXRb_TRANS: Attagene TRANS-FACTORIAL HepG2 Assay for human Liver X Receptor beta (LXRb) (AID 2282981). The conditions noted are these: HepG2 Attagene TRANS GAL4-LXRb reporter, mRNA. Put shortly: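 Cells: HepG2, transiently transfected with GAL4-UAS reporter units plus LXRb-Gal4 fusion. Treatment: 24 h. Detection: reporter mRNA by RT-PCR, 6-FAM labelling, HpaI digestion, capillary electrophoresis.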

Records with an inconclusive call do not appear. Calls of active or inactive are those of the source. How the source made its calls, unless noted: active means hit-call score of the fitted dose curve at least 0.9, where 1 is the maximum; inconclusive means response in the unintended direction; inactive means score below 0.9.

Consider nine compounds from PubChem BioAssay (EPA / NIEHS).

Oxysterols receptor LXR-beta (Homo sapiens), sequence (P55055 whole entry, looked up, the tested form may be a part): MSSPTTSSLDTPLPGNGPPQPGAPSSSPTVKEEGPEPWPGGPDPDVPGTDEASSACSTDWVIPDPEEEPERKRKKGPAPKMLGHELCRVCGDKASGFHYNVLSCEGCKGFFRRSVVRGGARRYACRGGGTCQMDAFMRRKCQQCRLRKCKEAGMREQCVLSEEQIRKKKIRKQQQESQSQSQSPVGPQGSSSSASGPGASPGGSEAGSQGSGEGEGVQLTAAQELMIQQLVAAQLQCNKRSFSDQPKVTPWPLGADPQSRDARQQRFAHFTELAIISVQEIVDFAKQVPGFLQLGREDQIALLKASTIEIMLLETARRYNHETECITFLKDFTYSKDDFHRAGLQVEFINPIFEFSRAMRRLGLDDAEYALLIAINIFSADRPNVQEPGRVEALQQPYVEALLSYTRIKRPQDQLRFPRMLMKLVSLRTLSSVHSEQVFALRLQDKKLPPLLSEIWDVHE
Bile acid receptor (Homo sapiens), sequence (Q96RI1 whole entry, looked up, the tested form may be a part): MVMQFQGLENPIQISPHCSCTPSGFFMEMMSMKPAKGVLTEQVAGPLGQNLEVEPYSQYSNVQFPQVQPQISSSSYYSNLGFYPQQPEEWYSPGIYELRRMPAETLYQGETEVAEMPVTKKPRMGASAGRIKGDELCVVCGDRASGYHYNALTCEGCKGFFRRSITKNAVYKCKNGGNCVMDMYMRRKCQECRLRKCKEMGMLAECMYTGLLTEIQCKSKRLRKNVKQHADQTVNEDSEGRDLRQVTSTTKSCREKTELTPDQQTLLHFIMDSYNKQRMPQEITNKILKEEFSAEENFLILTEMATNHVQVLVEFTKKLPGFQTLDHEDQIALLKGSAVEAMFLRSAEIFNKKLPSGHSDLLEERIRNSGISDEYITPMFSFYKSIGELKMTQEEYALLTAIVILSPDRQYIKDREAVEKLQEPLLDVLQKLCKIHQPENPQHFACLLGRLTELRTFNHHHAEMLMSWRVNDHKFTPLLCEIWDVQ
X-box-binding protein 1 (Homo sapiens), sequence (P17861 whole entry, looked up): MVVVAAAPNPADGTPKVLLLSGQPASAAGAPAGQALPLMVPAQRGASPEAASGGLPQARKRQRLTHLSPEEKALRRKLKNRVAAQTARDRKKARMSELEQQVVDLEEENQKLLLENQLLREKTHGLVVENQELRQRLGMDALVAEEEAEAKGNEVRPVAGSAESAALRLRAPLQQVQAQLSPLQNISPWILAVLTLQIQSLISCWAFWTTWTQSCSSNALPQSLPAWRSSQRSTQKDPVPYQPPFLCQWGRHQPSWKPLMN
Steroid hormone receptor ERR1 (Homo sapiens), sequence (P11474 whole entry, looked up, the tested form may be a part): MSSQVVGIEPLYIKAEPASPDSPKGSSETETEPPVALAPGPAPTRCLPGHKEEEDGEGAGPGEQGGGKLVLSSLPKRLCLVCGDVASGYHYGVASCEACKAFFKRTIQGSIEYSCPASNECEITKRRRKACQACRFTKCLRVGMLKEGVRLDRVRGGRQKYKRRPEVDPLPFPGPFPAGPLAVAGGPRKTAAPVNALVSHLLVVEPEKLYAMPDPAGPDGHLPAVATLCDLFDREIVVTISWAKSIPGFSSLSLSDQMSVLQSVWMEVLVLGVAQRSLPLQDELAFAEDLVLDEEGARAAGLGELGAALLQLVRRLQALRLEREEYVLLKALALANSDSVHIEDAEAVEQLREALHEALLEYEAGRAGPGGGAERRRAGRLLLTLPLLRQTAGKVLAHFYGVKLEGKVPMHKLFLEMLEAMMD
Oxysterols receptor LXR-alpha (Homo sapiens), sequence (Q13133 whole entry, looked up, the tested form may be a part): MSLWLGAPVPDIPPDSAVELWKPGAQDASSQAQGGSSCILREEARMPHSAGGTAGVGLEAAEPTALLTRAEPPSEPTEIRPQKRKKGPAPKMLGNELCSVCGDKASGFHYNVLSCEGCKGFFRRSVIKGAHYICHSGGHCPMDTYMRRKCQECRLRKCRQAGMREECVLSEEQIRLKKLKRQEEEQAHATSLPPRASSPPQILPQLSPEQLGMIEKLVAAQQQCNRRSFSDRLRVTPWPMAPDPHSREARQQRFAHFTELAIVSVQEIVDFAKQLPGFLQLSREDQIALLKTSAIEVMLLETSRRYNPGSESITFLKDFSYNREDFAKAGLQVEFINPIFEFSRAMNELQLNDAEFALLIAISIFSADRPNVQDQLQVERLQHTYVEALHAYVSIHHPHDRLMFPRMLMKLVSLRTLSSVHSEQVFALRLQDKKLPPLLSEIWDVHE
Nuclear receptor subfamily 1 group I member 3 (Homo sapiens), sequence (Q14994 whole entry, looked up, the tested form may be a part): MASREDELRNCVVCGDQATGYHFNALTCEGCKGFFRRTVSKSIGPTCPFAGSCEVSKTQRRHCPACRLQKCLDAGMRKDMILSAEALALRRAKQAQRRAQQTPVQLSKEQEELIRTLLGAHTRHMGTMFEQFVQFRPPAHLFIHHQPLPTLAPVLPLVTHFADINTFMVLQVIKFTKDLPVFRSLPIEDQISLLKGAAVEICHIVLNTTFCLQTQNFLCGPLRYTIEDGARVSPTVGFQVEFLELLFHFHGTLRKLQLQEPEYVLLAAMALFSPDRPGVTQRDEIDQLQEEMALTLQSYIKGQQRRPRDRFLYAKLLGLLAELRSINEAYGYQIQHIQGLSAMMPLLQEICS
Hepatocyte nuclear factor 4-alpha (Homo sapiens), sequence (P41235 whole entry, looked up): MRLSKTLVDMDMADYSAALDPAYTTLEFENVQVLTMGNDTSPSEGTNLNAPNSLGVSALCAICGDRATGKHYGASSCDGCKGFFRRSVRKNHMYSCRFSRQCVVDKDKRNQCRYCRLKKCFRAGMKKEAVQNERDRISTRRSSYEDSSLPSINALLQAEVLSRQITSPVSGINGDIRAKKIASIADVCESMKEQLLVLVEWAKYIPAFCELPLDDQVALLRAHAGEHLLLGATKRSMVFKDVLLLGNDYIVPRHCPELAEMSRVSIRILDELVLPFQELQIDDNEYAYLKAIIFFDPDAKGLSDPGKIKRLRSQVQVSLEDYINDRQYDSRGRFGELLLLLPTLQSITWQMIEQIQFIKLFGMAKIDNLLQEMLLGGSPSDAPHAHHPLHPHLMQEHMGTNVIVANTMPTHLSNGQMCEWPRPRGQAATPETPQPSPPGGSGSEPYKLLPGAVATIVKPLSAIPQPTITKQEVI
Nuclear receptor subfamily 4 group A member 2 (Homo sapiens), sequence (P43354 whole entry, looked up): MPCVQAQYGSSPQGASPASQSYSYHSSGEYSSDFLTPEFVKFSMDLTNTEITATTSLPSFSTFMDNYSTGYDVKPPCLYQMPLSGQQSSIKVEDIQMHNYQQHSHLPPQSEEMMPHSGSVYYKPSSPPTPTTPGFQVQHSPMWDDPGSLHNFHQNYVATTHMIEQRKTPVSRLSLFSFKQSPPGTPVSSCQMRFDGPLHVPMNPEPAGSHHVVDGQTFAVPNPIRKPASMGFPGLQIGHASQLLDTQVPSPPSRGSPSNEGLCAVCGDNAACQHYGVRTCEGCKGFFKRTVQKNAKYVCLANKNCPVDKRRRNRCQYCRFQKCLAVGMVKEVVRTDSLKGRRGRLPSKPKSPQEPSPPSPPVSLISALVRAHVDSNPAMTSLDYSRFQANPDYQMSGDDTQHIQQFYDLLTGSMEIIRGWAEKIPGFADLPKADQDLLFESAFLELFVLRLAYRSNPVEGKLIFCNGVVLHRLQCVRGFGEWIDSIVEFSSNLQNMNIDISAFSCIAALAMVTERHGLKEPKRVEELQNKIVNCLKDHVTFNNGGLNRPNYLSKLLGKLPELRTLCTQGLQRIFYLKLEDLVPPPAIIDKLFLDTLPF
Transcriptional activator Myb (Homo sapiens), sequence (P10242 whole entry, looked up): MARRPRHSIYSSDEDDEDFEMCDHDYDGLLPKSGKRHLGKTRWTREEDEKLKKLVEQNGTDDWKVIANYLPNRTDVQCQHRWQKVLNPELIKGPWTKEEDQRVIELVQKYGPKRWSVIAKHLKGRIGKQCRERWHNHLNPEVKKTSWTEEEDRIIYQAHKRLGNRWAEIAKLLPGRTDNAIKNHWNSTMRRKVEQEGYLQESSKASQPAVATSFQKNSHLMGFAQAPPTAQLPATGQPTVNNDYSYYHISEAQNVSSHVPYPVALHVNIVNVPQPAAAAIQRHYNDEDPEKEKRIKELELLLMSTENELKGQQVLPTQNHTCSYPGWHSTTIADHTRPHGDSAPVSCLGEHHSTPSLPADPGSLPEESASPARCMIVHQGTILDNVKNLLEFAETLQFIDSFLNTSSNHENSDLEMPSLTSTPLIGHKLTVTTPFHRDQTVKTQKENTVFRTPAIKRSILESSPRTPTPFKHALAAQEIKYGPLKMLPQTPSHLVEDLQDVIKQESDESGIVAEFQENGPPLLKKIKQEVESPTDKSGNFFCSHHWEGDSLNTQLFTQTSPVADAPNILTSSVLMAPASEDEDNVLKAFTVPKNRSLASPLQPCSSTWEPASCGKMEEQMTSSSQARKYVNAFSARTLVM
Estrogen receptor (Homo sapiens), sequence (P03372 whole entry, looked up, the tested form may be a part): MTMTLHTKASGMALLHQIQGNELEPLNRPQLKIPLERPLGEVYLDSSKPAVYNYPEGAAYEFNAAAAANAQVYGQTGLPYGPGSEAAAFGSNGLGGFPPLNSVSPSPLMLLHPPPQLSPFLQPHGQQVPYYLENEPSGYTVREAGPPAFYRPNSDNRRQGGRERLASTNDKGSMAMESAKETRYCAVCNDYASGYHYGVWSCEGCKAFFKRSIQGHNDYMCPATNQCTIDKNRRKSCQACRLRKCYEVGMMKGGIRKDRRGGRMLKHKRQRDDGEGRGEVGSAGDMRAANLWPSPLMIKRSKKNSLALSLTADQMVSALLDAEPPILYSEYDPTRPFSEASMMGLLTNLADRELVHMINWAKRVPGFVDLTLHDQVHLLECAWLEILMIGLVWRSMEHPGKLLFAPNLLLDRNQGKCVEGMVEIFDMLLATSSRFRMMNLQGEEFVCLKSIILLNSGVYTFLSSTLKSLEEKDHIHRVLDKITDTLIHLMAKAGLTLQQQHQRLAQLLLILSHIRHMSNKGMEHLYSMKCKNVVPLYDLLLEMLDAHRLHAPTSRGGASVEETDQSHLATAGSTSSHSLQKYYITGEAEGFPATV

`NNC(=O)OCc1ccccc1`: the compound was called inactive in assay [1], in [2], in assay [3], in assay [4], in [5] and in assay [6]. Also, the call in [7], in [8], in assay [9], in assay [10], in assay [11] and in assay [12] was inactive.
Take `C=CC(O)CCCCC` (stereo unspecified): the figures for the AC50 in assay [1] and in assay [6] were 27 µM (active) and 48.1 µM (active), respectively. For the same compound, the outcome in assay [2], in [5], in [7], in assay [13], in assay [9] and in [12] was inactive.
Consider `O=C(O)CS`, for which the compound was called inactive in assay [1], in assay [2], in assay [3], in assay [5], in assay [6] and in [7]. Further, the compound was called inactive in [14], in assay [15], in assay [9], in assay [16], in assay [11] and in [12].
Take `CCC(=O)OC(C)(C)C1CC=C(C)CC1` (stereo unspecified): the compound was classed as inactive in assay [1], in assay [2], in assay [17], in assay [7], in assay [8] and in [13]. Also, the result in assay [18], in [19], in [9], in assay [10], in [11] and in assay [12] was inactive. Besides, in assay [4], the AC50 was 78.3 µM (active).
Turning to `NC(=O)NC(N)=O`, the call in [1], in [2], in assay [17], in assay [4], in assay [8] and in assay [18] was inactive. In addition, the compound was classed as inactive in [19], in assay [9], in assay [16], in assay [10], in assay [11] and in assay [12].
As to `CCC(CC)CO`, the result in [1], in [2], in assay [3], in assay [17], in assay [4] and in [6] was inactive. In addition, the result in assay [7], in [8], in assay [9], in assay [10] and in [12] was inactive.
For `COc1ccc(N)c(C)c1`, the half-maximal activity concentration (AC50) was 169 µM (active) in [1], 100 µM (active) in assay [3] and 56.5 µM (active) in assay [4]. The compound was classed as inactive in assay [2], in assay [17], in [7], in assay [13], in assay [18] and in [19]. Further, the call in assay [9] and in assay [12] was inactive.
Consider `CCCCC1CCCCC(=O)O1` (stereo unspecified), for which the call in assay [1], in [2], in assay [3], in assay [17], in assay [4] and in assay [7] was inactive. Also, the result in [14], in assay [15], in assay [19], in [9], in [16] and in assay [12] was inactive.
On to `CCCCCCCCCCOC(=O)c1ccccc1C(=O)OCCCCCCCC`, for which the result in assay [1], in [2], in assay [3], in assay [17], in [6] and in assay [7] was inactive. In addition, the compound was called inactive in [8], in assay [18], in assay [9] and in assay [12].

The term AC50 denotes the midpoint of the concentration-response curve, whichever way the signal moves.
